Reference: the supplement of paper PMC5662767
Structures can show the parent of a compound that is named as a salt.

Tested on: Drosophila S2 cl14 SmoIP sensor cells
Experiment: normalized SmoIP GFP fluorescence (untreated unstimulated = 0%, untreated Hh-stimulated = 100%); higher = more Smo activation sensor fluorescence
Settings: compound concentration: 2 uM, 24 h
[1] = stimulation: Hh conditioned medium (+Hh)
[2] = stimulation: mock conditioned medium (-Hh)
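Also: flow cytometry read-out as median GFP intensity of gated cells, compounds added 30 min before Hh-conditioned or mock medium, mock-treated cells serving as unstimulated baseline.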

SMILES | normalized SmoIP GFP fluorescence [1] [%] | normalized SmoIP GFP fluorescence [2] [%]
[O-][n+]1ccccc1[S-].[O-][n+]1ccccc1[S-].[Zn+2] [zinc-pyrithione] | 131 | 2.35
COc1ccc(C(CN(C)C)C2(O)CCCCC2)cc1 (stereo not drawn) [Venlafaxine-hydrochloride] |  | -2.42
O=c1[nH]c2ccc(Cl)cc2c(N[C@@H]2CN3CCC2CC3)c1-c1nc2ccccc2[nH]1 [chir-124] | 253 | 23.9
C[C@@H]1O[C@@H](O[C@H]2C[C@@H](O)[C@]3(CO)[C@H]4[C@H](O)C[C@]5(C)[C@@H](C6=CC(=O)OC6)CC[C@]5(O)[C@@H]4CC[C@]3(O)C2)[C@H](O)[C@H](O)[C@H]1O [ouabain] | 102 | -2.08
Cn1cc(C2=C(c3cn(C4CCN(Cc5ccccn5)CC4)c4ccccc34)C(=O)NC2=O)c2ccccc21 [Enzastaurin] | 135 | 38.2
C[C@]12CCC(=O)C(O)=C1CC[C@@H]1[C@@H]2CC[C@]2(C)C(=O)CC[C@@H]12 [Formestane] | 93.9 | -2.2
COC[C@H]1OC(=O)c2coc3c2[C@@]1(C)C1=C(C3=O)[C@@H]2CCC(=O)[C@@]2(C)C[C@H]1OC(C)=O [wortmannin] | 73.6 | 9.08
CCc1c(C(=O)C(N)=O)c2c(OCC(=O)O)cccc2n1Cc1ccccc1 |  | 4.26
Cc1cccc([C@H](C)c2c[nH]cn2)c1C [dexmedetomidine] | 108 | -2.59
CCN1CCN(C(=O)Cc2ccc(Nc3ncc(F)c(Nc4ccc(C(=O)Nc5ccccc5Cl)cc4)n3)cc2)CC1 [Aurora-A-Inhibitor-I] | 151 | 2.11
COC(=O)C1=CCCN(C)C1 [arecoline] | 130 | -12.4
CCOc1ccccc1-n1c(C(C)N2CCN(C(=O)COc3ccc(Cl)cc3)CC2)nc2ccccc2c1=O (stereo not drawn) [erastin] | 134 | 3.66
Cc1cc(SCc2sc(-c3ccc(C(F)(F)F)c(F)c3)nc2C)ccc1OCC(=O)O | 106 | -1.74
CC(C)(C)c1cc(C=C(C#N)C#N)cc(Br)c1O [ag-1024-tyrphostin] |  | 14.2
C[C@]12N[C@H](Cc3ccccc31)c1ccccc12 [mk-801-maleate] | 103 | -3.16
Cc1cccc(Cc2c[nH]cn2)c1C [detomidine-hcl] | 139 | -8.77
Cc1cccc(C(C)c2c[nH]cn2)c1C (stereo not drawn) [medetomidine-hcl] | 108 | -1.63

SMILES | normalized SmoIP GFP fluorescence [1] [%] | normalized SmoIP GFP fluorescence [2] [%]
O=C(O[C@H]1C[N+]2(CCCOc3ccccc3)CCC1CC2)C(O)(c1cccs1)c1cccs1 [aclidinium-bromide] | 97.3 | -4.58
CN1[C@@H]2CC(O)C[C@H]1[C@@H]1O[C@@H]12 (stereo partly drawn) [scopine] | 142 | -12
CN1CCc2cc3c(cc2[C@H]1[C@@H]1OC(=O)c2c1ccc1c2OCO1)OCO3 [bicuculline] | 101 | -3.9
O=C(NCC1CCOCC1)c1cnc(Nc2ccc(Cl)cc2Cl)nc1C(F)(F)F | 102 | -1.63
CN1CCN(c2nc3ccccc3nc2Cl)CC1 | 105 | -1.34
CCN(CC)C(=O)c1ccc(C2=CC3(CCNCC3)Oc3cccc(O)c32)cc1 | 99.7 | 2.11
C=C1C[C@@H]2[C@H](CC[C@]3(C)C(=O)CC[C@@H]23)[C@@]2(C)C=CC(=O)C=C12 [Exemestane] | 115 | -5.01
C[N+](C)(C)CCCCCCCCCC[N+](C)(C)C [decamethonium-bromide] | 104 | -5.04
COc1cc(-n2c(=S)[nH]c3ccccc3c2=O)c(Cl)cc1Cl [mdivi-1] | 108 | -1.34
COc1ccc(C(=O)N2CCCC2=O)cc1 [Aniracetam] | 104 | -0.588
C[C@H]1CCC/C=C/[C@@H]2C[C@H](O)C[C@H]2[C@H](O)/C=C/C(=O)O1 [brefeldin-a] | 101 | -4.58
CCN(C)C(=O)Oc1cccc([C@H](C)N(C)C)c1 [rivastigmine-tartrate-exelon] | 95.8 | -3.05
CCC(COC(=O)c1cc(OC)c(OC)c(OC)c1)(c1ccccc1)N(C)C (stereo not drawn) [trimebutine] | 111 | -15.8
CN1[C@@H]2C[C@@H](OC(=O)[C@H](CO)c3ccccc3)C[C@H]1[C@@H]1O[C@@H]12 [Scopolamine-hydrobromide] | 113 | -17.7
CNCC(=O)c1ccc(O)c(O)c1 [adrenalone-hcl] | 106 | -3.39
CCCN1CCOC2c3cc(O)ccc3OCC21 (stereo not drawn) | 113 | -13.6
